This passage reports inhibition results from PubChem BioAssay AID1159606 (Sanford-Burnham Center for Chemical Genomics, 2016).

Structures are written as SMILES. “And” between values parts separate entries of the source, which are not always exact repeats. Equal entries are not always repeated. Screen size: about 360,000 compounds; about 7,300 (2%) were called active. Many of the other results were omitted from the sample, so actives are more common in it than they were. Values without a mark were called inactive. Cut-off read from the data, not from the text of the source: active = inhibition above about 50%; inactive = the rest.

This test is described as follows: blockers of TWEAK-induced Fn14 reporter activity – luciferase reporter cells, uHTS, primary screen (AID 1159606). The note with it: TWEAK-stimulated Fn14 reporter cells, luciferase luminescence, 8 h; at 10 µM; hits give high values. On the technique in general: Reporter assays use an easily measured gene product as a stand-in for the process of interest.
In general, inhibition refers to the change of the read-out against control, counted positive when it falls. With `Cc1cc(Cl)ccc1-c1nc(NCCN(C)C)nc2ccsc12`, the inhibition was -11.1%. With `O=c1c2c(nc3nc[nH]n13)CCC2`, the inhibition is 1.33%. As to `O=C1CSC(=S)N1c1ccc(O)cc1`, the inhibition was 75.1% (active). Under `COc1ccc(Oc2cn[nH]c2-c2ccc(OC)cc2O)cc1` stands -3.87%; under `Cc1ccccc1S(=O)(=O)NC(=O)C1(C)CCN1C(=O)C1(c2ccccc2)CCCC1` (stereo unspecified), 0.78%. In the case of `O=C(Nc1ccc2c(c1)CCC2)c1cccc(S(=O)(=O)Nc2ccccc2Cl)c1`, the inhibition is 25.9%. Take `Cc1cc(C)cc(NC(=O)N2CCC(NC(=O)c3ccc(F)cc3)CC2)c1`: the inhibition is -39.6%. In the case of `CCN(CC)CCn1c(=S)[nH]c2ncccc2c1=O` it was 11.7%. For the compound `CCOC(=O)N1C(=O)C[C@](Sc2ccc(C)cc2)(C(=O)OC)[C@H]1c1ccccc1`, the inhibition was 14.7%. For the compound `CNC(=O)NCCN1CCCC1=O`, the inhibition was -16.3%. Under `NS(=O)(=O)c1ccc(CNC(=O)c2cccc(S(=O)(=O)N3CCc4ccccc43)c2)cc1` stands 3.71%.

For the compound `O=S(=O)(Nc1ccc(O)c2ccccc12)c1ccc(OC(F)(F)F)cc1`, the inhibition was 84.1% (active). In the case of `Cc1cc(C)c(C#N)c(SCC(=O)N(CC(C)C)C2CCS(=O)(=O)C2)n1` (stereo unspecified) it was 4.51%; in that of `COc1ccc(C2=Nc3cc(C)ccc3OC2)cc1`, 27.9%. As for `C/C(=N/OC(=O)c1cccc(C(F)(F)F)c1)c1cnccn1`, the inhibition is -1.14%. In the case of `CC1CN(C(=S)SCC(=O)c2ccccc2)CC(C)O1` (stereo unspecified), the inhibition was 3.23%. In the case of `CN(C)C1CN(Cc2cn(Cc3ccccc3)nn2)S(=O)(=O)C1` (stereo unspecified), the inhibition was 7.88%. In the case of `COc1ccc(NC(=O)CN(C)C(=O)CNC(=O)C2CCCCC2)cc1`, the inhibition is -2.69%. For the compound `CCOC(=O)c1c(-c2ccccc2)csc1NC(=S)NC(=O)c1ccccc1`, the inhibition was 57.9% (active).

`CNS(=O)(=O)c1ccc(NC(=O)C2CC(=O)N(c3ccc(Cl)cc3)C2)cc1` (stereo unspecified): the inhibition was 14.4%. As to `COc1cc(OC)cc(C(=O)NCCSCc2ccc(Cl)cc2)c1`, the inhibition is 0.23%.

Regarding `Cc1ccc2cc3cc(C(=O)N4CCCCCC4)oc3nc2c1`, the inhibition is 50.1% (active). For the compound `CN(CC(=O)Nc1ccc(Cl)c(C(F)(F)F)c1)C(=O)CCC(=O)c1ccccc1`, the inhibition was 7.71%. With `COc1ccc(-c2nn(C)c(=O)c3ccccc23)cc1NC(=O)COc1ccccc1`, the inhibition was 71.2% (active). For `Cc1ccccc1NC(=S)NC(=O)Cc1ccc(Cl)cc1`, the inhibition is 9.93%. In the case of `CS(=O)(=O)N(C(=O)NC(=O)NC1CCS(=O)(=O)C1)C1CCCCC1` (stereo unspecified) it was 13.7%; in that of `COc1ccc(N(CC(=O)Nc2cc(OC)ccc2OC)S(=O)(=O)c2c(C)noc2C)cc1`, -0.61%. Take `Cc1cc(Br)ccc1NC(=O)c1sc2ncn(CC(=O)N3CCN(c4ccccn4)CC3)c(=O)c2c1C`: the inhibition is 9.08%.

Regarding `OC[C@@H]1CN(Cc2ccncc2)C[C@H](n2cnc3c(N4CCN(c5ccccc5)CC4)ncnc32)O1`, the inhibition is 29.9%. For `COC(=O)[C@H]1[C@H]2C[C@H]3c4[nH]c5ccccc5c4CCN3C[C@@H]2CC[C@@H]1O`, the inhibition was 27.2% and 5.66%. In the case of `c1ccc(-n2ncc3c(N4CCCC4)ncnc32)cc1` it was 62.5% (active). In the case of `O=C(CSc1ccc([N+](=O)[O-])cn1)Nc1ccc(N2CCOCC2)c(Cl)c1` it was -16.6%; in that of `C[C@H]([C@@H](O)[C@@H](O)[C@@H](C)C(C)(C)C)[C@H]1CC[C@H]2C3CC[C@H]4C[C@H](OS(=O)(=O)O)[C@@H](OS(=O)(=O)O)C[C@]4(C)[C@H]3CC[C@]12C` (stereo partly specified), 3.39%.

On to `O=C(CCc1ccccc1)Nc1cccc(-c2nnc(-c3ccco3)o2)c1`, for which the inhibition is 52.6% (active). For `CCCCc1ccc(S(N)(=O)=O)cc1`, the inhibition is -10.5%. Turning to `C=CCn1c(CNS(=O)(=O)c2ccc(Br)cc2)nnc1SC`, the inhibition was 8.19%. On to `CC(OC(=O)/C=C/c1ccccc1)C(=O)NC1CCCCC1C` (stereo unspecified), for which the inhibition was -1.03%.

Regarding `O=C(CC(O)(C(F)(F)F)C(F)(F)F)Nc1ccc(Cl)c(Cl)c1`, the inhibition was 56.3% (active). Regarding `CCCCn1c(N)c(N(Cc2ccccc2OC)C(=O)COc2cc(C)ccc2Cl)c(=O)[nH]c1=O`, the inhibition is -6.52%. On to `CC(NC(=O)COC(=O)c1ccc(Cl)cc1O)c1ccc(F)cc1` (stereo unspecified), for which the inhibition is -8.36%. As to `CN(C)S(=O)(=O)N1CCC(Oc2cccc(C(=O)NCCCC3CCCC3)c2)CC1`, the inhibition was 57.2% (active). Consider `O=C(NCc1ccc(F)cc1)C1CCN(C(=O)Nc2ccc(F)cc2)CC1`, for which the inhibition was 31.5%. For `COc1ccc2cc(CCl)c(Cl)nc2c1`, the inhibition was 3.18%. Regarding `CCC(C(=O)OC)n1cnc2scc(-c3ccc(C)cc3)c2c1=O` (stereo unspecified), the inhibition is 0.23%.

Take `CCOc1ccc(Nc2nc(Cl)nc(N3CCN(c4ccc(OC)cc4)CC3)n2)cc1`: the inhibition was 1.18%. `O=C(CCCCCn1c(=O)[nH]c2ccccc2c1=O)NCCc1c[nH]c2ccccc12`: the inhibition was 35%.

On to `Cc1cccc(NC(=O)c2ccc(S(=O)(=O)N(C)c3ccccc3)cc2)n1`, for which the inhibition was 31.6%.

`CC(C)CC(CO)N1CCN(C(=O)c2ccc(Cl)cc2Cl)CCC1=O` (stereo unspecified): the inhibition was 10.3%.

As to `c1ccc(-c2noc(-c3cccs3)n2)nc1`, the inhibition is 76.2% (active).

As to `CC(C)(C)C1C/C(=C/c2ccco2)C(=O)/C(=C/c2ccco2)C1` (stereo unspecified), the inhibition was 9.75%. Under `COc1ccc2c(c1OC)C(=O)OC2Nc1nc(-c2ccccc2)cs1` (stereo unspecified) stands 66.1% (active); under `Cc1ccc(Sc2cc(C(=O)c3ccccc3C(=O)O)ccc2[N+](=O)[O-])cc1`, -6.54%; under `Brc1ccc(-c2nn[nH]n2)cc1`, 5.03%.

`NC(=O)Nc1ccccc1C(=O)NCCc1ccccc1`: the inhibition is 11.8%. Regarding `CCN(C(=O)CSc1nnnn1-c1ccccc1OC)C1CCS(=O)(=O)C1` (stereo unspecified), the inhibition was 3.05%.

In the case of `Cn1ccc(=Nc2ccc(NC(=O)c3ccc(N=c4ccn(C)c5ccc([N+](=O)[O-])cc45)cc3)cc2)cc1`, the inhibition is 11.6%.
